From PubChem BioAssay
Tau fibril ThT: qHTS for Inhibitors of Tau Fibril Formation, Thioflavin T Binding | Microtubule-associated protein tau (Homo sapiens), P10636 | recombinant tau K18 P301L, heparin-induced fibrillization, ThT fluorescence | Potency, µM (doses to about 57.4 µM), usual class: inhibitors | 2.1% of 270,000 active; note: nearly all actives have a fitted effect of over 55% in size
Target sequence (P10636 561-689 P618L limits assumed): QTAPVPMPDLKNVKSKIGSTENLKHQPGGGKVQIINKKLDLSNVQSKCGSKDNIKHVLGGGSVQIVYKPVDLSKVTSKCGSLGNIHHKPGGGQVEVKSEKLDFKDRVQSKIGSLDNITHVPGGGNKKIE
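Recombinant human tau K18 fragment […] carrying P301L, 15 uM unlabeled plus 0.24 uM Alexa 594-labeled, was fibrillized with 20 uM heparin in 100 mM sodium acetate pH 7 for 6 hr at 37 C; 30 uM ThT fluorescence read after 1 hr.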
Tau fluor cs: Counterscreen qHTS for Inhibitors of Tau Fibril Formation, Fluorescence Polarization; tau K18 P301L Alexa594 fluorescence, heparin fibrillization; Potency, µM (titrated, usually from 57.7 µM); 0.93% of 280,000 active; AID 1463, 2008; note: nearly all actives have a fitted effect of over 55% in size
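Human tau K18 P301L (15 uM unlabeled, 0.24 uM Alexa 594-labeled) in 100 mM sodium acetate pH 7 with 20 uM heparin, 6 hr at 37 C. ThT 30 uM added, 1 hr ambient; Alexa 594 FP and total fluorescence read at 555/632 nm.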
TRb-SRC2 inh: qHTS for Inhibitors of the Interaction of Thyroid Hormone Receptor and Steroid Receptor Coregulator 2; TRbeta-SRC2 peptide binding, fluorescence polarization; receptor liganded with 1 µM T3; Potency, µM (top dose mostly 106 µM), hits mostly inhibitors; 0.065% of 280,000 active; AID 1469, 2008; note: nearly all actives have a fitted effect of over 50% in size
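TRb LBD 0.6 uM + Texas Red SRC2 peptide 20 nM, 1 uM T3, Tris buffer w/ 5% DMSO; compound pinned, 5 h RT; FP read ex 555/em 632; normalized to unbound and bound controls.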
Tau fibril FP: qHTS for Inhibitors of Tau Fibril Formation, Fluorescence Polarization; Microtubule-associated protein tau (Homo sapiens), P10636; K18 P301L tau heparin fibrillization, Alexa594 FP, 6 h; Potency, µM (titrated, usually from 57.7 µM), hits mostly inhibitors; 0.39% of 280,000 active; AID 1468, 2008; note: nearly all actives have a fitted effect of over 55% in size
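FP of Alexa 594-tau after heparin (20 uM) induction. Substrate: human K18 P301L, 15 uM unlabeled, 0.24 uM labeled. Buffer 100 mM sodium acetate pH 7. 6 hr, 37 C.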
TexasRed fluor: Total Fluorescence Counterscreen for Inhibitors of the Interaction of Thyroid Hormone Receptor and Steroid Receptor Coregulator 2. TRb/SRC2 Texas Red total fluorescence interference. Potency, µM (doses to about 106 µM). 0.29% of 280,000 active. AID 1479, 2009; active = well fitted curve in either direction with a large enough effect; inconclusive = small, poorly fitted or top-dose-only effect
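Human TRb ligand-binding domain at 0.6 uM with 20 nM Texas Red SRC2 peptide in Tris buffer containing 1 uM T3 and 5% DMSO, incubated with compound 5 h at ambient temperature. Total fluorescence (555/632 nm) calculated as parallel + 2 × perpendicular.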
RGS12 GoLoco inh: qHTS Assay for Inhibitors of RGS12 GoLoco Motif Activity (Red Fluorophore); 0.44% of 230,000 active; Guanine nucleotide-binding protein G(i) subunit alpha-1 (Homo sapiens), P63096; Gai1:RGS12 GoLoco peptide FP, rhodamine, 10 min; Potency, µM (doses to about 61.6 µM), most hits filed as inhibitors; active = well fitted inhibition curve with a large enough effect, not every such curve was filed as active; inactive = no such curve, though single readings can be large or run the other way; note: nearly all actives have a fitted effect of over 30% in size
Target sequence (P63096 whole entry, looked up): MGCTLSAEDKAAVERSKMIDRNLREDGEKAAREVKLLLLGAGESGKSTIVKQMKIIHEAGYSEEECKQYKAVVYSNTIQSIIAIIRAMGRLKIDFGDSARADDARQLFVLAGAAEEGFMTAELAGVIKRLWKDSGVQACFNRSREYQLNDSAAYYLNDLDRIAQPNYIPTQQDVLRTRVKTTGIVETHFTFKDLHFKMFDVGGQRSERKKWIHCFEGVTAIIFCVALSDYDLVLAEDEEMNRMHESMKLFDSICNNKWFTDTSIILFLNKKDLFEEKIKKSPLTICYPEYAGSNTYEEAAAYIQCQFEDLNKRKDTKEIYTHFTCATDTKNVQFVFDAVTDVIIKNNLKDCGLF
A number is an active result; 0 = inactive; ? = inconclusive; - = not tested or not shown; [ ] = remark or other dose. An excerpt weighted towards active compounds, which were near 3.2% of everything screened. Unless noted, calls come from the whole dose curve; as a rule, active = well fitted curve in the direction sought with a large enough effect; inconclusive = small, poorly fitted or top-dose-only effect, or another doubt; inactive = no such curve, though single readings can be large; an effect the other way counts as inactive or inconclusive.

SMILES | Tau fibril ThT | Tau fluor cs | TRb-SRC2 inh | Tau fibril FP | TexasRed fluor | RGS12 GoLoco inh
CCCCCC(=O)Nc1nc(C)c(-c2csc(Nc3ccccc3OCC)n2)s1 | ? | ? | 0 | 0 | 0 | 0
N=C1C=CC=C2C1=NC1(CCCCC1)N2O | 25.1µM | 0 | 0 | ? | 0 | 0
COc1ccc(-c2[nH]c(-c3ccc(F)cc3)nc2SCC(=O)Nc2ccc(OC)c(OC)c2)cc1 | ? | 14µM[quencher] | 0 | 0 | 0 | -
COc1ccc2[nH]c(C)cc(=O)c2c1 | 0 | 0 | 0 | 0 | 0 | 0
Nc1ccc(N=Nc2ccccc2)c2ccccc12 | 7.1µM | 13µM[quencher] | 0 | ? | 0 | 0
N#C/C(=N\Nc1ccc(S(=O)(=O)N2CCCCCC2)cc1)C(N)=S | 14µM | 0 | 0 | 0 | 0 | 0
O=C1CCC/C(=N/Nc2ccc(Cl)cc2)C1 | 25µM | ? | 0 | ? | 0 | 0
CC(=O)c1ccc(NC(=S)Nc2ccc3cn[nH]c3c2)cc1 | 16µM | ? | 0 | ? | 0 | 0
COc1ccc(/C=C2\SC(=S)NC2=O)cc1OS(=O)(=O)c1ccc(NC(C)=O)cc1 | 12.6µM | 0 | 0 | 0 | 0 | 0
COc1cc(C2CC(=O)N(c3ccc(C)cc3)C(=O)C2)cc(OC)c1OC | - | 0 | 0 | 0 | 0 | 0
COc1ccccc1N1CCN(S(=O)(=O)c2cccs2)CC1 | 0 | 0 | 0 | 0 | 0 | 0
Cc1ccc(C)c(NC(=O)N2CC=C(c3c[nH]c4ccccc34)CC2)c1 | ? | 25µM[quencher] | 0 | 0 | 0 | -
CN(C)c1nc(N/N=C/c2ccccc2O)nc(Nc2ccc(F)cc2)n1 | ? | 8.9µM[quencher] | 0 | ? | 0 | 0
Cc1[nH][nH]c(=O)c1C(c1ccc(-c2ccc(C(=O)O)cc2)o1)c1c(C)[nH][nH]c1=O | 11µM | 0 | 0 | ? | 0 | 0
COc1cc2c(cc1OC)C(c1ccc(-c3cc(Cl)ccc3Cl)o1)=NCC2 | ? | 0 | 0 | 0 | 0 | 0
CN(C)c1ccc(NC(=O)Nc2csc3ccccc23)cc1 | 3.5µM | 7.1µM[quencher] | 0 | 0 | 0 | 0
Cc1nnc(N/N=C\c2ccc(-c3ccccc3[N+](=O)[O-])o2)n1N | 10µM | ? | 0 | ? | 0 | 0
Cc1ccc(/C=N/n2c(=O)c(C(C)(C)C)nn3cnnc23)cc1 | 0 | 0 | ? | ? | 0.079µM[quencher] | 0
C[C@H](NC(=O)Cc1cc(F)cc(F)c1)C(=O)N[C@@H](C(=O)OC(C)(C)C)c1ccccc1 | - | - | 0 | - | 0 | -
NNc1cc([N+](=O)[O-])cc2c1C(=O)N(Cc1ccccc1)S2=O (stereo unspecified) | 25µM | 0 | 0 | ? | 0 | 0
COc1ccc(-c2[nH]c3ccccc3c2SCCNC(=O)c2cc(OC)c(OC)c(OC)c2)cc1 | ? | 7.1µM[quencher] | 0 | 0 | 0 | -
CC(C)C[C@H](NC(=O)c1[nH]cnc1C(=O)Nc1ccccc1)C(=O)OC(C)(C)C | 0 | ? | 0 | 22µM | 0 | 0
O=C(N/N=C\c1ccc(Sc2ccccn2)o1)c1cccc(F)c1 | 0 | 0 | 0 | 0 | 0 | 0
O=C(Nc1nnc(S(=O)(=O)N2CCCCCC2)s1)c1ccccc1 | 14µM | ? | 0 | 0 | ? | -
CCOc1cccc(CNCCO)c1OCc1ccc(Cl)cc1Cl | 0 | 0 | 0 | 0 | 0 | 0
COC(=O)C1=C(C)NC(C)=C(C(=O)NCCCN2CCC(c3ccccc3)(c3ccccc3)CC2)C1c1ccc([N+](=O)[O-])cc1 (stereo unspecified) | - | - | 0 | - | 0 | -
